Assay results taken from PubChem BioAssay (NCI).
This is part of a sample that, as a whole, favours compounds with a hit. Of some 79,000 tested, about 15% had one in any assay. No stated cut-off is given here; in the data, active means growth inhibition above about 70%; inactive means the rest.

Key:
[1] = NCI Yeast Anticancer Drug Screen. Data for the rad50 strain (AID 155);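 further: 0% = growth of vehicle-only cultures of the same strain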; details: S. cerevisiae rad50 strain growth inhibition; at 50.0 µM; stronger effect = higher value
Procedure, shortened: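 Cells are treated with compound, grown, and their growth is then scored against vehicle-only cultures of the same repair-deficient yeast strain.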

[2] = NCI Yeast Anticancer Drug Screen. Data for the mec2-1 strain (AID 157); details: S. cerevisiae mec2-1 strain, at 50.0 µM, stronger effect = higher value
Procedure, shortened: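 Mutant yeast (mec2-1) grown with compound; growth inhibition relative to vehicle control reported.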

[3] = NCI Yeast Anticancer Drug Screen. Data for the sgs1 mgt1 strain (AID 161);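 further: 0% = growth of cultures given vehicle only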; details: S. cerevisiae sgs1 mgt1 strain, at 50.0 µM, stronger effect = higher value
Procedure, shortened: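 Growth of a repair-deficient yeast mutant was monitored after compound treatment and expressed as inhibition relative to vehicle-treated cultures.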

[4] = NCI Yeast Anticancer Drug Screen. Data for the cln2 rad14 strain (AID 165);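 further: 0% = growth equal to vehicle treated cultures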; details: S. cerevisiae cln2 rad14 strain, at 50.0 µM, stronger effect = higher value
Procedure, shortened: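 Readout is yeast growth inhibition versus vehicle-treated controls, using a strain with cln2 and rad14 alterations exposed to compound.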

[5] = NCI Yeast Anticancer Drug Screen. Data for the bub3 strain (AID 167); details: S. cerevisiae bub3 mutant strain, at 50.0 µM, stronger effect = higher value
Procedure, shortened: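 Part of a panel of yeast mutants defective in DNA damage repair or cell cycle regulation. Each strain is grown with compound, and inhibition is calculated relative to solvent-treated cultures.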

[6] = NCI Yeast Anticancer Drug Screen. Data for the mlh1 rad18 strain (AID 175); details: S. cerevisiae mlh1 rad18 strain growth inhibition; at 50.0 µM; stronger effect = higher value
Procedure, shortened: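 Genetically defined yeast (DNA repair-deficient) exposed to compounds; growth inhibition determined relative to vehicle.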

Measured: growth inhibition

COC(=O)c1cc(NC(=O)Nc2ccc(F)c([N+](=O)[O-])c2)cc(C(=O)OC)c1
inactive: [1] 8.9% | [2] 4.85% | [3] -4.6% | [4] 7.3% | [5] -1.3% | [6] 26.8%

Nc1c(Cl)ncnc1NCCCCCCCCCCCCNc1ncnc(Cl)c1N
inactive: [1] -6.4% | [2] 1.75% | [3] 26.1% | [4] -8.95% | [5] -9.7% | [6] 1.85%

CC(C)=CC(=O)N1CCN(C(=O)C=C(C)C)CC1
inactive: [1] -33.9% | [2] -20.1% | [3] -5.75% | [4] 18.8% | [5] 10.9% | [6] -10.4%

CC(=O)N(C)c1ccc(NC(=O)Cc2ccccc2)cc1
inactive: [1] 12.7% | [2] 22.7% | [3] 23.6% | [4] 9.95% | [5] 35.5% | [6] -2.35%

CCN(CC)CCCNc1nc2ccccc2c2c1ncn2CC(C)C
inactive: [1] -51% | [2] 5.4% | [3] -20.8% | [4] 27.1% | [5] 13.2% | [6] 6.35%

CCCC(=O)Oc1ccc(Cl)cc1
inactive: [1] 12.9% | [2] -4.45% | [3] 1.35% | [4] 20.1% | [5] 1.45% | [6] -6.65%

C=C1C(=O)C23C(O)CC4C5(C)CCCC4(C(O)OC5)C2C(OC(C)=O)CC1C3O (stereo unspecified)
inactive: [1] 10.3% | [2] 8.45% | [3] 11.4% | [4] 10.1% | [5] -7.3% | [6] 0.75%

CN1CCS(=O)(=O)CC1
inactive: [1] 5.4% | [2] -40% | [3] -17.6% | [4] -2.55% | [5] 1.75% | [6] 5.05%

CC1(CCOCc2ccccc2)NC(=O)NC1=O (stereo unspecified)
inactive: [1] -32.2% | [2] -8.4% | [3] -44.4% | [4] -33% | [5] -13.2% | [6] -19.9%

Cc1cc2nc3c(C(O)C(O)C(O)CO)nn(-c4ccccc4)c3nc2cc1C (stereo unspecified)
inactive: [1] -2.55% | [2] 5.05% | [3] -9.25% | [4] -15.6% | [5] -5.05% | [6] 16.1%

Cc1cc(C)c(Br)c(C)c1C
inactive: [1] -17.4% | [2] 4.15% | [3] -9.95% | [4] -53.4% | [5] 8.5% | [6] -22.7%

CCN(CC)C(=O)C1CCN(Cc2c[nH]c3ccccc23)CC1
inactive: [1] -3.05% | [2] -6.85% | [3] -10.2% | [4] -53% | [5] 2.75% | [6] -0.2%

C#CCn1c(=O)c2ccccc2n(CC#C)c1=O
inactive: [1] -10.3% | [2] -1.6% | [3] -6.3% | [4] 15.8% | [5] 9.05% | [6] 23.9%

O=c1[nH]nc(S(=O)(=O)NC2CCCCC2)c(=O)[nH]1
inactive: [1] 12.6% | [2] -13.1% | [3] -7.3% | [4] -20.9% | [5] 2.65% | [6] 5.6%

COc1c2occc2c(OC)c2c(=O)c(S(=O)(=O)NC(=O)Nc3ccc(Cl)cc3)coc12
inactive: [1] 5.7% | [2] -11.8% | [3] 3.65% | [4] -55.8% | [5] -20.3% | [6] 2.4%

C=CCC1(C)C(=O)CCC1=O
inactive: [1] -18.5% | [2] -5.8% | [3] 0.6% | [4] -12.6% | [5] 1.15% | [6] -4.1%

COc1ccc(CCNC(=S)N/C=C(\C#N)S(=O)(=O)c2ccc(C)cc2)cc1OC
inactive: [1] 6% | [2] -0.6% | [3] 4.55% | [4] 3.45% | [5] -19.8% | [6] -11.6%

CNc1ccccc1C(=O)N/N=C\c1ccc(Cl)cc1Cl
inactive: [1] -7.75% | [2] -4.9% | [3] -1.3% | [4] -2.85% | [5] -10.1% | [6] -5.15%

COc1cc(NCCN2CCOCC2)c([N+](=O)[O-])cc1OC
inactive: [1] 22.3% | [2] 12.1% | [3] 8.25% | [4] 2.6% | [5] -0.65% | [6] 8.15%

COc1ccc2c(c1O)C1(CCN(C)C)CC(=O)CCC1C=C2 (stereo unspecified)
inactive: [1] 13.2% | [2] -11.5% | [3] 9.55% | [4] 6.2% | [5] 25.5% | [6] 12.4%

CCOCCOCCOCOCCOCCOCC
inactive: [1] 17.2% | [2] -25.2% | [3] 8.4% | [4] 7.25% | [5] 25.9% | [6] -4%

CC(Nc1cccc(Cl)c1)c1ccncc1 (stereo unspecified)
inactive: [1] 4.05% | [2] 12% | [3] -15.2% | [4] -5.55% | [5] 24.6% | [6] -11.4%

NC(=O)C(Cc1ccc(O)cc1)NC(=O)c1cccnc1 (stereo unspecified)
inactive: [1] -7.3% | [2] 0.7% | [3] -0.95% | [4] -2.05% | [5] -9.05% | [6] 4.35%

Nc1cc2[nH]c(=O)c3cc([N+](=O)[O-])ccc3c2cc1Cl
inactive: [1] 63.1% | [2] 1.3% | [3] 12.3% | [4] 4.8% | [5] -11.6% | [6] 32.2%

Oc1ccc2ccc(O)cc2c1
inactive: [1] 21.4% | [2] 21.6% | [3] 10.4% | [4] 12.2% | [5] 11.8% | [6] 5.4%

COC1OC(C(C)Br)C2OC(C)(C)OC12 (stereo unspecified)
inactive: [1] 7.1% | [2] 21.4% | [3] 3.5% | [4] -6.2% | [5] 9.85% | [6] 27.4%

COC(=O)c1ccc(NC(=O)c2cc(OC)c(OC)c(OC)c2)cc1
inactive: [1] -24.3% | [2] -24.1% | [3] -19.4% | [4] -5.05% | [5] -9% | [6] -24%

CC(=O)Nc1ccc(CCc2ccc(NC(C)=O)cc2)cc1
inactive: [1] -2.9% | [2] -13.7% | [3] -7.3% | [4] -60.2% | [5] 5.6% | [6] -12.3%

CCOC(=O)CCc1c(C)c2c(OC(C)=O)cc(OC(C)=O)cc2oc1=O
inactive: [1] 31.6% | [2] 0.9% | [3] 17.4% | [4] 13.4% | [5] -1.05% | [6] 2.4%

O=c1[nH]cc(Cl)cc1Cl
inactive: [1] 0.05% | [2] 3.85% | [3] -4% | [4] -8.35% | [5] 2.3% | [6] -1.45%

O=C(Nc1ccc(F)cc1)Nc1cccc(C(=O)O)c1
inactive: [1] 20% | [2] 7.9% | [3] 6.4% | [4] 7.6% | [5] 22.4% | [6] 12.2%

O=C(c1ccccc1)C1C(C(=O)c2ccccc2)C(c2ccccc2)N(c2ccccc2)C1c1ccccc1 (stereo unspecified)
inactive: [1] 27.4% | [2] 17.8% | [3] -27.1% | [4] 18.9% | [5] -12.2% | [6] -75.2%

Cc1no[n+]([O-])c1NC(=O)OCc1ccccc1
inactive: [1] -1.8% | [2] -11% | [3] -2.6% | [4] -37.8% | [5] -15.3% | [6] 6.9%

COc1cc(CNc2nc3c(N)cc(C(F)(F)F)cc3nc2-c2ccccc2)cc(OC)c1OC
inactive: [1] 0.25% | [2] -9.35% | [3] 6.6% | [4] 17.6% | [5] -11.3% | [6] -25.6%

CCN(CC)C(=O)c1ccccc1C
inactive: [1] 17.2% | [2] -2.65% | [3] -9.7% | [4] 6.7% | [5] -3.85% | [6] 0.45%

CCCCNc1cccc2ccccc12
inactive: [1] 50.2% | [2] 23.1% | [3] -10.2% | [4] -43.5% | [5] 2.55% | [6] 27.6%

Cc1c(O)c2ccccc2n(C)c1=O
inactive: [1] -9.45% | [2] -12.4% | [3] -15.7% | [4] -6.1% | [5] 3.85% | [6] -6.8%

O=C(O)C1(C(=O)O)CCCCC1.[NH-]CC1(C[NH-])CCCCC1.[Pt+2]
inactive: [1] 21.8% | [2] 9.95% | [3] 27.8% | [4] 21.1% | [5] 5.85% | [6] 14.9%

CCOc1ccc(-n2c(=O)c(N=Nc3ccccc3Cl)c(O)n(-c3ccc(Br)cc3)c2=S)cc1
inactive: [1] 38.5% | [2] 17.9% | [3] 52.1% | [4] 12.7% | [5] -11.7% | [6] 5.8%

CC(=O)Nc1ccc(S(=O)(=O)n2c(=O)oc3cc(Br)ccc32)cc1
inactive: [1] 7.4% | [2] 3.35% | [3] -7% | [4] 2.35% | [5] 0.05% | [6] 0.65%

Nc1nc(O)cc(=O)[nH]1
inactive: [1] 3.35% | [2] -1.95% | [3] -0.65% | [4] -8.5% | [5] 2.35% | [6] -3.25%
